# Pin1 inh: qHTS Assay to Find Inhibitors of Pin1; Potency, µM (doses to about 115 µM), for the others: at the top dose activity, negative = inhibition, actives largely listed as inhibitors; Peptidyl-prolyl cis-trans isomerase NIMA-interacting 1 (Homo sapiens), Q13526; 0.009% of 390,000 active; Pin1 FP peptide displacement, HiFluor488, 10 min; active = well fitted inhibition curve with a large enough effect in the polarisation, with a control signal flat, not every such curve was filed as active; inconclusive = small, poorly fitted or top-dose-only effect, or effect the other way, or a change in a side signal; inactive = no such curve, though single readings can be large or run the other way; the % refers to the polarisation; also: potency is read from the fitted curve at half-maximal effect
# Target sequence (Q13526 whole entry, looked up): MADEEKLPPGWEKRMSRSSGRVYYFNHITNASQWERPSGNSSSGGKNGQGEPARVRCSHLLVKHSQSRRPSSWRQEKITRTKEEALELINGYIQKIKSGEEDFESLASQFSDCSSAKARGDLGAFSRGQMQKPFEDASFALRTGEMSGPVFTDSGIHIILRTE
# Tb PGK inh: qHTS Assay to Find Inhibitors of Phosphoglycerate Kinase; Phosphoglycerate kinase, glycosomal (Trypanosoma brucei brucei), P07378; PGK/GAPDH coupled, Kinase-Glo luminescence, 60 min; Potency, µM (top dose mostly 57.5 µM), for the others: top-dose activity change, negative = inhibition, most hits filed as inhibitors; 0.043% of 380,000 active; AID 602233, 2012; active = well fitted inhibition curve with a large enough effect; inconclusive = small, poorly fitted or top-dose-only effect; inactive = no such curve, though single readings can be large or run the other way; also: potency is read from the fitted curve at half-maximal effect; nearly all actives have a fitted effect of over 60% in size
#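 Luminescent ATP detection (Kinase-Glo Plus) follows a 60-minute room-temperature incubation, with wells lacking PGK as controls. Buffer: 100 mM TEA (pH 7.6), 5 mM MgCl2, 0.01% Tween-20. Coupling enzyme GAPDH (100 nM final) supplies unstable 1,3-BPG in-well.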
# PI5P4K alpha inh: qHTS for Inhibitors of phosphatidylinositol 5-phosphate 4-kinase (PI5P4K) | Phosphatidylinositol 5-phosphate 4-kinase type-2 alpha (Homo sapiens), P48426 | PI5P4Kalpha enzyme, ADP-Glo luminescence, 60 min; hits give low values | max response, % | 1.2% of 330,000 active | AID 652105, 2013; active = max response of -50% or lower; inconclusive = between -30% and -50%; inactive = -30% or higher; also: value at the top dose of about 77 µM
#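 qHTS, 1536-well: enzyme/substrate mix, compound by pin tool, 5 microM ATP final; RT 60 min; ADP-Glo reagents 1 (45 min) then 2 (30 min); luminescence.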
# PI4K2A block: qHTS for small molecular inhibitors of PI4K2A | purified PI4K2A, ADP-Glo luminescence, 1 h; hits give low values | Phosphatidylinositol 4-kinase type 2-alpha (Homo sapiens), Q9BTU6 | 0.13% of 420,000 active | activity change, negative = inhibition, % at 76.9 µM; in the data active = activity change below about -50%; inconclusive = mostly about -30% to -49%;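 also: -100% = wells without enzyme as full effect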
# Target sequence (Q9BTU6 whole entry, looked up): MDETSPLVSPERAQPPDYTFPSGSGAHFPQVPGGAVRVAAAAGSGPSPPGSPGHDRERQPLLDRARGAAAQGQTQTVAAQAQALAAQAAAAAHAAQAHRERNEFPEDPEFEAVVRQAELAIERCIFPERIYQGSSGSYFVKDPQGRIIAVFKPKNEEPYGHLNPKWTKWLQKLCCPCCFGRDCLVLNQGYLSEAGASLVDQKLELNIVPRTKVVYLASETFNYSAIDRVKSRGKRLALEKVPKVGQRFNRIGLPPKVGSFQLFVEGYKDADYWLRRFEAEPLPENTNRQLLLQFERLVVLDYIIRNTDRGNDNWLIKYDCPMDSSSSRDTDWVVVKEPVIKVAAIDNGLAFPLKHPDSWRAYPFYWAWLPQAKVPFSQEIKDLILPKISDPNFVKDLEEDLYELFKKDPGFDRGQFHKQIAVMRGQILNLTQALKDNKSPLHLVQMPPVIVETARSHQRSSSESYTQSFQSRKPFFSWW
#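 Compounds are screened against recombinant PI4K2A using PI as substrate and ATP, the latter dispensed at 300 microM. Reactions run one hour at ambient temperature before ADP-Glo detection; full inhibition defined by wells lacking enzyme.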
# * hit, by the source's call; i = inactive; ? = inconclusive; · = no result shown. Many of the other results were omitted from the sample, so hits are more common in it than they were. Unless noted, % is scaled to controls: 0 for no effect and ±100 for the full control effect.
SMILES,Pin1 inh,Tb PGK inh,PI5P4K alpha inh,PI4K2A block
CC1=C(C#N)C(=O)NC(=O)/C1=C\c1ccc(-c2cc(C)c(C)cc2[N+](=O)[O-])o1,·,-14.5%,-65.1*,-10.4
O=C1Nc2cc(C(=O)NCCCN3CCCC3)ccc2S/C1=C/c1cccc(Cl)c1,·,-8.5%,-51.4*,1.2
CCOc1cc(-c2cc(-c3ccc(C)o3)nc(N)c2C#N)ccc1O,14.3%,2.3%,-54.5*,-4.8
Cc1cccc(Nc2nnc(SCC(O)=C(C#N)c3nc4ccccc4[nH]3)s2)c1,36.9%,-1.2%,-61.0*,-11.2
CNC(=O)c1c(I)c(NC(=O)CCCCC(=O)Nc2c(I)c(C(=O)O)c(I)c(C(=O)NC)c2I)c(I)c(C(=O)O)c1I,·,·,·,-2.0
Cc1cc(-c2cc(-c3ccc(Cl)cc3)nc(N)c2C#N)co1,23.9%,-9.5%,-68.8*,4.3
COc1ccc(C(=O)N(Cc2ccccc2)Cc2ccccc2)c(O)c1,-1.6%,·,·,·
C/C=C\C=C/C(=O)Nc1cccc(C2=NOC3(C2)C[C@@H](C(N)=O)N(C(=O)c2ccc(Cl)cc2)C3)c1 (some centres undefined),8.7%,4.2%,-66.4*,-0.5
Cc1cc(C)cc(C(N)=Nc2cccc(C#N)c2)c1,-6.6%,-5.1%,-0.1,6.6
C=C(C)C(=O)Nc1cccc(C2=NOC3(C2)C[C@@H](C(N)=O)N(C(=O)/C(C)=C/C)C3)c1 (some centres undefined),·,?,?,-26.4
C=C(C)C(=O)Nc1cccc(C2=NOC3(C2)C[C@@H](C(N)=O)N(C(=O)/C=C/C=C/C)C3)c1 (some centres undefined),·,?,-50.3*,-27.2
Cc1cccc(-n2c(C)cc(/C=C3\C(=N)N4N=C(CC(C)C)SC4=NC3=O)c2C)c1,7.8%,-11.4%,-5.3,5.7
Cc1cc(N/N=C/c2ccc(O)cc2)nc(NS(=O)(=O)c2ccccc2)n1,?,25.1µM*,-54.8*,-7.3
Cc1c(N=Nc2ccc(O)cc2)c(=O)n(-c2ccccc2)n1C,0.6%,i,2.7,0.1
C#CCOCCOCCOCCNc1nc(N2CCN(C(=O)CCCCCCCCCCNC(=O)Cn3cc(CCCCCN)nn3)CC2)nc(N2CCN(C(=O)CCCCCCCCCCNC(=O)Cn3cc(CCCCCN)nn3)CC2)n1,11.2%,7.7%,-63.8*,0.1
CNc1nc(C#N)nc(Nc2ccccc2)n1,4.2%,·,·,·
O=c1[nH]c(=O)n([C@H]2CCCO2)cc1F,·,·,·,1.6
CCOc1ccc(NC(=O)N2CCC(CN3CCc4ccccc4C3)CC2)cc1,3.5%,2.4%,·,1.9
O=C(CCCl)NCCc1ccccc1,·,·,·,3.6
O=C(O)CC/C(=C\c1ccc(N2CCOCC2)c([N+](=O)[O-])c1)c1nc2ccccc2s1,-2.0%,-9.3%,0.6,-4.9
COc1cccc(/C=N/N2C(=O)CSC2=S)c1O,52.4%,6.4%,-55.0*,-0.6
O=C1CSC(=S)N1N=Cc1c(O)ccc2ccccc12,?,-9.9%,-73.1*,-11.1
O=C(COc1ncnc2ccccc12)NCc1ccc2c(c1)OCO2,9.2%,-9.6%,6.0,0.7
Nc1nc(Sc2ccc([N+](=O)[O-])c3nonc23)c2[nH]cnc2n1,?,?,-83.5*,-52.2*
NSc1nc(N)c2nc(-c3ccccc3)c(-c3ccccc3)nc2n1,4.5%,-3.2%,-53.1*,-4.3
SMILES,Pin1 inh,Tb PGK inh,PI5P4K alpha inh,PI4K2A block
CC(=O)Oc1ccc2c(=O)c(/C=N/c3cc(=O)[nH]c(=S)[nH]3)coc2c1,6.2%,-16.2%,-90.9*,4.7
Cc1c(N=C2C=CC(=O)c3ccccc32)c(=O)n(-c2ccccc2)n1C,-16.0%,-0.7%,-61.6*,-13.8
CC1(C)C(/C=C/C=C/C=C/C=C2\N(CCCCS(=O)(=O)O)c3ccc4ccccc4c3C2(C)C)=[N+](CCCCS(=O)(=O)[O-])c2ccc3ccccc3c21,?,?,-89.8*,-64.7*
CC(C(O)c1ccccc1)N(C)CCOC(c1ccccc1)c1ccccc1 (centres undefined),·,·,·,-0.3
N#Cc1c(Cl)cccc1Oc1ccc([S+](=O)([O-])N2CCN([S+](=O)([O-])c3c(F)cccc3F)CC2)cc1,18.3%,·,·,·
Cc1cc(C)n2ncc(C(=O)NCC(C)C)c2n1,-0.9%,·,·,·
CCN1CCN(Cc2ccc(NC(=O)c3cc(NC(=O)c4ccc5n[nH]nc5c4)cc(OC)c3)cc2C(F)(F)F)CC1,2.7%,-4.0%,-2.0,3.1
N#C/C(=C\c1ccc(O)c(O)c1)C(=O)c1ccc(O)c(O)c1,48.0%,1.12µM*,-59.8*,-10.6
CC(=O)Nc1ccc(OC2=NS(=O)(=O)c3ccccc32)cc1,0.9%,·,·,·
O=C(OCC#CCSc1nnc(-c2cccc3ccccc23)o1)c1cc2ccccc2s1,1.6%,·,·,·
O=[N+]([O-])c1ccc2[nH]c(=S)sc2c1,-5.7%,-10.8%,-75.0*,2.7
Cc1cccc(-c2nnn3c2nc(NCc2ccc4c(c2)OCO4)c2ccccc23)c1,-6.9%,i,·,-52.9*
COc1ccccc1/C=C/C=N/NC(=O)Cc1cccn1C,?,i,?,-7.2
CC(=O)Nc1sc2c(c1-c1ccco1)CCNC2,-20.2%,·,·,·
COc1ccc(F)cc1-c1cc(NC=O)c2ncc(-c3cccc(C(=O)N(C)C)c3)n2c1,·,·,-51.4*,-11.9
CC(=O)C1CCN(c2ncc(-c3cccc(N(C)C)c3)s2)CC1,-1.1%,·,·,·
CCS(=O)(=O)C1=NN2C(=N)/C(=C\c3ccc(OCCOc4cccc(OC)c4)c(OC)c3)C(=O)N=C2S1,?,-17.3%,-78.0*,-7.1
Cc1ccc(S(=O)(=O)N2CCC(C(=O)NCCC3=CCCCC3)CC2)c(C)c1,3.3%,4.0%,-3.4,-0.2
C=CCn1c(SCC(=O)N(CC)C2CCS(=O)(=O)C2)nc2cc(C(=O)O)ccc2c1=O (centres undefined),-6.1%,7.4%,-64.2*,-0.3
S=c1[nH]c2ccc(Cl)cc2s1,-8.8%,-2.4%,-75.1*,-1.4
O=C(Nc1cccc2ccccc12)c1ccc([N+](=O)[O-])cc1,-8.4%,-2.8%,-1.6,-3.3
Cc1cc(=O)oc2cc(O)ccc12,-3.6%,-7.4%,0.2,-5.2
COc1cc(/C=C2/C(=O)c3cccc([N+](=O)[O-])c3C2=O)c(Br)cc1O,-27.0%,-15.8%,-60.5*,-23.0
O=C(NCc1ccc(Cl)cc1)O[C@H]1CC[C@@]23CCCN2C(=O)CCC[C@H]3C1,·,·,·,4.0
COc1cc(C2c3c([nH]c(=O)[nH]c3=O)Nc3ccc4ccccc4c32)cc(OC)c1OC (centres undefined),·,?,-20.6,-60.1*
SMILES,Pin1 inh,Tb PGK inh,PI5P4K alpha inh,PI4K2A block
COc1ccc(NC(=O)COC(=O)CN2C(=O)NC(C)(C)C2=O)cc1,-3.8%,-4.0%,3.9,4.8
O=C(NCc1ccco1)C1Cc2ccccc2CN1S(=O)(=O)c1ccccc1F (centres undefined),?,-15.7%,-61.5*,-18.3
O=C(C=P(c1ccccc1)(c1ccccc1)c1ccccc1)c1ccccc1-c1ccccc1C(=O)C=P(c1ccccc1)(c1ccccc1)c1ccccc1,?,-10.6%,-64.7*,2.7
Cc1ccc(N2CCN(C3=NC(=O)/C(=C\c4cn[nH]c4-c4ccccc4)S3)CC2)cc1,5.6%,-6.1%,-24.6,1.6
O=C1OC(c2cccs2)=N/C1=C/c1ccc(-c2cccc(C(=O)O)c2)o1,·,-22.5%,-70.2*,-6.6
CCOc1ccc(C(C(=O)NCC2CCCO2)N(C(=O)c2snc(C(N)=O)c2N)c2ccc3c(c2)OCCO3)cc1 (centres undefined),-0.9%,-9.7%,6.0,-8.3
O=C(CCNC(=O)c1ccccc1Cl)NCC(c1ccco1)N1CCCC1 (centres undefined),-10.5%,i,-2.2,2.5

# Compound activity as filed in PubChem.
